Measurements taken from the OligoGym collection.

The sequences below were run against DPEP3 (assay: pooled miR-30 sensor sort-seq; sequence = guide strand). Conditions: shRNA.
Also: reference of the scale not given here.

Sequence | sensor-assay potency score (higher = more potent)
TTGGTGGAACTCTCTGCCCATG | -1.6
AAATTGTCACACACAGCTCTGG | -0.275
TTTGAGAGCTGTTCAGACCTTC | 0.484
TACATGTGGTGTCTGAACTTGG | -0.261
TGAAGCTCTTCCTCGCTCCAGC | -0.659
ATTCTTGTAACGCTGTCTCAGG | -0.648
ATGTGGTGTCTGAACTTGGTGG | -0.807
TTCCACTTGTCTGAAGACCCGC | -0.394
ATTTCGCAGGTTAACATCCTGA | -0.609
AAGCACATTCTTGTAACGCTGT | 0.352
TCAACAAATTGTCACACACAGC | -1.21
TGAACTTGGTGGAACTCTCTGC | 0.129
TTGTCTGAAGACCCGCAGCAGG | -1.57

Each sequence was assayed against DPM2 in the same assay as above. Conditions: shRNA.

Sequence | sensor-assay potency score (higher = more potent)
ATGAACAGTCCCACAAACAGGA | -0.342
TTCAGCATCACATAGGAGATGA | -0.473
TAGTAGGTGAAGATGATCAGGC | 0.327
TCTCTTGGTCTTCAGCATCACA | -1.19
TACTTGTGGATGACATGCTGAC | -0.0583
TCTTGGTCTTCAGCATCACATA | -1.79
TTGTGGATGACATGCTGACTGT | -1.33
TGAACAGTCCCACAAACAGGAG | -1.56
